# Assay results reported in PubChem BioAssay AID1159580 (chemical genetic matrix, 2015).
# Out of some 5,500 compounds screened, about 2,000 (36%) were called active. Not shown: some 18% with an inconclusive outcome. The list shows a part of the results. Values without a mark were called inactive. Rule as the data show it: active = normalized growth mostly below about 0.91 (no sharp cut-off); inconclusive = no clear call, values can overlap the other calls; inactive = mostly above about 0.92.
# Test: chemical genetic growth profiling, strain panel (AID 1159580);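 also: tested at 20 µM; growth read once vehicle control cultures reached saturation at 30 °C; 1 = growth at the plate median or of vehicle wells; lower values mean less growth of the strain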
# Settings: growth OD
# [1] = S. cerevisiae deletion strains, locus YAL013W, strain DEP1, stronger effect = lower value
# [2] = S. cerevisiae deletion strains, locus YBR229C, strain ROT2, stronger effect = lower value
# [3] = S. cerevisiae deletion strains, locus YDL101C, strain DUN1, stronger effect = lower value
# [4] = S. cerevisiae deletion strains, locus YDL134C, strain PPH21, stronger effect = lower value
# [5] = S. cerevisiae deletion strains, locus YDR150W, strain NUM1, stronger effect = lower value
# [6] = S. cerevisiae deletion strains, locus YEL061C, strain CIN8, stronger effect = lower value
# [7] = S. cerevisiae deletion strains, locus YGR078C, strain PAC10, stronger effect = lower value
# [8] = S. cerevisiae deletion strains, locus YHR030C, strain SLT2, stronger effect = lower value
# [9] = S. cerevisiae deletion strains, locus YHR087W, strain rtc3, stronger effect = lower value
# [10] = S. cerevisiae deletion strains, locus YJR043C, strain POL32, stronger effect = lower value
# [11] = S. cerevisiae deletion strains, locus YJR075W, strain HOC1, stronger effect = lower value
# [12] = S. cerevisiae deletion strains, locus YKL190W, strain CNB1, stronger effect = lower value
# [13] = S. cerevisiae deletion strains, locus YLR039C, strain RIC1, stronger effect = lower value
# [14] = S. cerevisiae deletion strains, locus YLR058C, strain SHM2 (second series), stronger effect = lower value
# [15] = S. cerevisiae deletion strains, locus YLR085C, strain ARP6, stronger effect = lower value
# [16] = S. cerevisiae deletion strains, locus YLR262C, strain YPT6, stronger effect = lower value
# [17] = S. cerevisiae deletion strains, locus YML094W, strain GIM5, stronger effect = lower value
# [18] = S. cerevisiae deletion strains, locus YMR219W, strain ESC1, stronger effect = lower value
# [19] = S. cerevisiae deletion strains, locus YMR263W, strain SAP30, stronger effect = lower value
# [20] = S. cerevisiae deletion strains, locus YNL153C, strain GIM3, stronger effect = lower value
# [21] = S. cerevisiae deletion strains, locus YNL298W, strain CLA4 (second series), stronger effect = lower value
# [22] = S. cerevisiae deletion strains, locus YNL322C, strain KRE1, stronger effect = lower value
# [23] = S. cerevisiae deletion strains, locus YNR030W, strain Alg12, stronger effect = lower value
# [24] = S. cerevisiae deletion strains, locus YOL006C, strain TOP1, stronger effect = lower value
# [25] = S. cerevisiae deletion strains, locus YPL055C, strain LGE1, stronger effect = lower value
# [26] = S. cerevisiae deletion strains, locus YPL241C, strain CIN2, stronger effect = lower value
# [27] = S. cerevisiae deletion strains, locus YPR135W, strain CTF4, stronger effect = lower value
compound,measurement,setting,value
O=C(Nc1ccccc1F)C(Cl)Cl,normalized growth,[1],0.999
same,normalized growth,[2],0.989
same,normalized growth,"S. cerevisiae deletion strains, locus YCL061C, strain MRC1, stronger effect = lower value",1
same,normalized growth,[3],0.994
same,normalized growth,[4],0.967
same,normalized growth,[5],1.01
same,normalized growth,[6],1.01
same,normalized growth,[7],0.975
same,normalized growth,[8],1.07
same,normalized growth,[9],0.981
same,normalized growth,[10],0.997
same,normalized growth,[11],0.971
same,normalized growth,[12],0.981
same,normalized growth,[13],1.16
same,normalized growth,[14],0.987
same,normalized growth,[15],0.991
same,normalized growth,[16],1.14
same,normalized growth,[17],0.992
same,normalized growth,[18],0.991
same,normalized growth,[19],0.995
same,normalized growth,[20],1.02
same,normalized growth,[21],0.984
same,normalized growth,[22],0.987
same,normalized growth,[23],0.976
same,normalized growth,[24],1.02
same,normalized growth,[25],0.962
same,normalized growth,[26],0.977
same,normalized growth,[27],0.99
Nc1ccccc1SCC(=O)Nc1c(F)cccc1F,normalized growth,[1],0.982
same,normalized growth,[2],0.998
same,normalized growth,[3],0.979
same,normalized growth,[4],1.04
same,normalized growth,[5],0.977
same,normalized growth,[6],1.03
same,normalized growth,[7],1
same,normalized growth,[8],0.938
same,normalized growth,[9],1.05
same,normalized growth,"S. cerevisiae deletion strains, locus YJL187C, strain SWE1, stronger effect = lower value",1.03
same,normalized growth,[10],0.975
same,normalized growth,[11],1.01
same,normalized growth,[12],1.01
same,normalized growth,[13],0.672 (active)
same,normalized growth,[14],1.02
same,normalized growth,[15],0.985
same,normalized growth,[16],0.595 (active)
same,normalized growth,[17],0.955
same,normalized growth,[18],0.998
same,normalized growth,[19],1.01
same,normalized growth,[20],1.01
same,normalized growth,[21],1.03
same,normalized growth,[22],1
same,normalized growth,[23],1
same,normalized growth,[24],0.903
same,normalized growth,[25],0.994
same,normalized growth,[26],0.977
same,normalized growth,[27],1.02
same,normalized growth,"S. cerevisiae strains, strain wild type, stronger effect = lower value",1.01
O=C(NC(=O)c1c(F)cccc1Cl)OCc1ccc(Cl)cc1Cl,normalized growth,"S. cerevisiae deletion strains, locus YAR019C, strain CDC15, stronger effect = lower value",0.987
same,normalized growth,"S. cerevisiae deletion strains, locus YBL105C, strain PKC1, stronger effect = lower value",0.981
same,normalized growth,"S. cerevisiae deletion strains, locus YBR135W, strain CKS1, stronger effect = lower value",0.975
same,normalized growth,"S. cerevisiae deletion strains, locus YBR136W, strain MEC1, stronger effect = lower value",0.984
same,normalized growth,"S. cerevisiae deletion strains, locus YBR160W, strain CDC28, stronger effect = lower value",0.976
same,normalized growth,"S. cerevisiae deletion strains, locus YDL017W, strain CDC7, stronger effect = lower value",0.99
same,normalized growth,"S. cerevisiae deletion strains, locus YDL028C, strain MPS1, stronger effect = lower value",0.978
same,normalized growth,[3],0.989
same,normalized growth,"S. cerevisiae deletion strains, locus YDL108W, strain KIN28, stronger effect = lower value",0.976
same,normalized growth,"S. cerevisiae deletion strains, locus YDL132W, strain cdc53, stronger effect = lower value",0.984
same,normalized growth,"S. cerevisiae deletion strains, locus YDL214C, strain PRR2, stronger effect = lower value",0.879
same,normalized growth,"S. cerevisiae deletion strains, locus YDR052C, strain DBF4, stronger effect = lower value",0.978
same,normalized growth,"S. cerevisiae deletion strains, locus YDR054C, strain cdc34, stronger effect = lower value",0.979
same,normalized growth,"S. cerevisiae deletion strains, locus YDR226W, strain ADK1, stronger effect = lower value",0.983
same,normalized growth,"S. cerevisiae deletion strains, locus YDR477W, strain SNF1, stronger effect = lower value",0.915
same,normalized growth,"S. cerevisiae deletion strains, locus YER123W, strain YCK3, stronger effect = lower value",0.848
same,normalized growth,"S. cerevisiae deletion strains, locus YER133W, strain GLC7, stronger effect = lower value",0.893
same,normalized growth,"S. cerevisiae deletion strains, locus YFL009W, strain cdc4, stronger effect = lower value",0.985
same,normalized growth,"S. cerevisiae deletion strains, locus YFL029C, strain CAK1, stronger effect = lower value",0.987
same,normalized growth,"S. cerevisiae deletion strains, locus YFR003C, strain YPI1, stronger effect = lower value",0.98
same,normalized growth,"S. cerevisiae deletion strains, locus YFR019W, strain FAB1, stronger effect = lower value",0.941
same,normalized growth,"S. cerevisiae deletion strains, locus YFR028C, strain CDC14, stronger effect = lower value",0.988
same,normalized growth,"S. cerevisiae deletion strains, locus YGR040W, strain KSS1, stronger effect = lower value",0.9
same,normalized growth,"S. cerevisiae deletion strains, locus YGR052W, strain FMP48, stronger effect = lower value",0.9
same,normalized growth,"S. cerevisiae deletion strains, locus YGR092W, strain DBF2, stronger effect = lower value",0.831
same,normalized growth,[8],0.63 (active)
same,normalized growth,"S. cerevisiae deletion strains, locus YHR079C, strain IRE1, stronger effect = lower value",0.873
same,normalized growth,"S. cerevisiae deletion strains, locus YHR082C, strain KSP1, stronger effect = lower value",0.95
same,normalized growth,"S. cerevisiae deletion strains, locus YHR205W, strain SCH9, stronger effect = lower value",0.731
same,normalized growth,"S. cerevisiae deletion strains, locus YIL147C, strain SLN1, stronger effect = lower value",0.986
same,normalized growth,"S. cerevisiae deletion strains, locus YJL095W, strain BCK1, stronger effect = lower value",0.845
same,normalized growth,"S. cerevisiae deletion strains, locus YJL128C, strain PBS2, stronger effect = lower value",0.927
same,normalized growth,"S. cerevisiae deletion strains, locus YJL157C, strain FAR1, stronger effect = lower value",0.878
same,normalized growth,"S. cerevisiae deletion strains, locus YJR016C, strain ILV3, stronger effect = lower value",0.974
same,normalized growth,"S. cerevisiae deletion strains, locus YJR066W, strain TOR1 (second series), stronger effect = lower value",0.869
same,normalized growth,"S. cerevisiae deletion strains, locus YJR066W, strain TOR1, stronger effect = lower value",0.884
same,normalized growth,"S. cerevisiae deletion strains, locus YKL048C, strain ELM1, stronger effect = lower value",0.905
same,normalized growth,"S. cerevisiae deletion strains, locus YKL067W, strain YNK1, stronger effect = lower value",0.9
same,normalized growth,"S. cerevisiae deletion strains, locus YKL101W, strain HSL1, stronger effect = lower value",0.863
same,normalized growth,"S. cerevisiae deletion strains, locus YKL193C, strain SDS22, stronger effect = lower value",0.985
same,normalized growth,"S. cerevisiae deletion strains, locus YKL203C, strain TOR2, stronger effect = lower value",0.914
same,normalized growth,"S. cerevisiae deletion strains, locus YLR113W, strain HOG1, stronger effect = lower value",0.71 (active)
same,normalized growth,"S. cerevisiae deletion strains, locus YLR133W, strain CKI1, stronger effect = lower value",0.876
same,normalized growth,"S. cerevisiae deletion strains, locus YLR403W, strain SFP1, stronger effect = lower value",0.854
same,normalized growth,"S. cerevisiae deletion strains, locus YML070W, strain DAK1, stronger effect = lower value",0.858
same,normalized growth,"S. cerevisiae deletion strains, locus YMR001C, strain CDC5, stronger effect = lower value",0.985
same,normalized growth,"S. cerevisiae deletion strains, locus YMR205C, strain PFK2 (second series), stronger effect = lower value",0.906
same,normalized growth,"S. cerevisiae deletion strains, locus YMR277W, strain FCP1, stronger effect = lower value",0.98
same,normalized growth,"S. cerevisiae deletion strains, locus YNL006W, strain LST8, stronger effect = lower value",0.983
same,normalized growth,"S. cerevisiae deletion strains, locus YNL020C, strain ARK1, stronger effect = lower value",0.818
same,normalized growth,"S. cerevisiae deletion strains, locus YNL161W, strain CBK1, stronger effect = lower value",0.974
same,normalized growth,"S. cerevisiae deletion strains, locus YNL183C, strain NPR1, stronger effect = lower value",0.875
same,normalized growth,"S. cerevisiae deletion strains, locus YNL207W, strain RIO2, stronger effect = lower value",0.966
same,normalized growth,"S. cerevisiae deletion strains, locus YNL222W, strain SSU72, stronger effect = lower value",0.978
same,normalized growth,"S. cerevisiae deletion strains, locus YNL307C, strain MCK1 (second series), stronger effect = lower value",0.828
same,normalized growth,"S. cerevisiae deletion strains, locus YOL078W, strain AVO1, stronger effect = lower value",0.983
same,normalized growth,"S. cerevisiae deletion strains, locus YOL136C, strain PFK27, stronger effect = lower value",0.851
same,normalized growth,"S. cerevisiae deletion strains, locus YOR061W, strain CKA2, stronger effect = lower value",0.899
same,normalized growth,"S. cerevisiae deletion strains, locus YOR119C, strain RIO1, stronger effect = lower value",0.961
same,normalized growth,"S. cerevisiae deletion strains, locus YOR231W, strain MKK1, stronger effect = lower value",0.835
same,normalized growth,"S. cerevisiae deletion strains, locus YOR329C, strain SCD5, stronger effect = lower value",0.978
same,normalized growth,"S. cerevisiae deletion strains, locus YPL031C, strain PHO85, stronger effect = lower value",0.887
same,normalized growth,"S. cerevisiae deletion strains, locus YPL153C, strain RAD53, stronger effect = lower value",0.914
same,normalized growth,"S. cerevisiae deletion strains, locus YPL204W, strain HRR25, stronger effect = lower value",0.867
same,normalized growth,"S. cerevisiae deletion strains, locus YPL209C, strain IPL1, stronger effect = lower value",0.979
same,normalized growth,"S. cerevisiae deletion strains, locus YPL256C, strain CLN2, stronger effect = lower value",0.711 (active)
same,normalized growth,"S. cerevisiae deletion strains, locus YPR025C, strain CCL1, stronger effect = lower value",0.976
same,normalized growth,"S. cerevisiae deletion strains, locus YPR106W, strain ISR1, stronger effect = lower value",0.966
same,normalized growth,"S. cerevisiae deletion strains, locus YPR111W, strain DBF20, stronger effect = lower value",0.949
same,normalized growth,"S. cerevisiae deletion strains, strain NNK1, stronger effect = lower value",0.977
same,normalized growth,"S. cerevisiae deletion strains, strain TSCII, stronger effect = lower value",0.979
